Screens from PubChem BioAssay.
Compounds with a hit are over-represented: about 3.2% of the library has one in this group of screens.
GALK inhibitor – inhibitors of human galactokinase. P51570. Purified GALK, Kinase-Glo residual ATP luminescence. Potency, µM (series often up to 57.5 µM), actives largely listed as inhibitors. hit rate 0.007% among 270,000
Target sequence (P51570 whole entry, looked up): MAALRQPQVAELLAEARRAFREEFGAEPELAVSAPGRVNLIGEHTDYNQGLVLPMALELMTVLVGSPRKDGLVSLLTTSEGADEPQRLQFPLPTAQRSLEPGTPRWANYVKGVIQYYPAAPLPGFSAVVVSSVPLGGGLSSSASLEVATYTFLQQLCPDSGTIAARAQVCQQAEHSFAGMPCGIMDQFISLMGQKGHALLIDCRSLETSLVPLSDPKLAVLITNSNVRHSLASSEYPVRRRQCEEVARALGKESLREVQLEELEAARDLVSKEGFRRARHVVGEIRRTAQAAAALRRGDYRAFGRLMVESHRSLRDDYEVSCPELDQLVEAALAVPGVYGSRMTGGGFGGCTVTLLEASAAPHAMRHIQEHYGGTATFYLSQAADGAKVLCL
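GALK at 5 nM final was combined with compound, 35 uM ATP and 100 uM galactose in HEPES pH8.0 with MgCl2 and DTT. The reaction ran one hour at room temperature before luminescent ATP detection.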
USP2a inh – USP2a (human) protease inhibition. AID 463254. hit rate 0.01% among 330,000. USP2 core, Ub-CHOP2 coupled fluorogenic reporter, 485/531. Potency, µM (highest dose often 38.3 µM), hits mostly inhibitors. O75604
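Cell-free coupled assay: 10nM USP2 core preincubated 30min RT with compound in Tris-HCl pH 8.0/CaCl2/CHAPS buffer, then 25nM Ub-CHOP2 and 25nM reporter substrate; fluorescence (Ex 485/Em 531) read after 60min RT, normalized to NEM inhibition, concentration-response curves fitted.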
PLK1 PBD block – inhibitors of human PLK1 polo-box domain binding. P53350. Plk1 PBD binding of FITC phosphopeptide, fluorescence polarization. Potency, µM, actives largely listed as inhibitors. hit rate 2.8% among 360,000. AID 720504; also: series mostly up to about 57 µM; nearly all actives have a fitted effect of over 65% in size
VDR inh – vitamin D3 receptor (human) inhibition; VDR-SRC2-3 peptide fluorescence polarization, 2 h; Potency, µM, usual class: inhibitors; hit rate 0.93% among 400,000; AID 504847
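Reagent solutions, kept cold and dark, are dispensed first; compounds are then pinned in at 23 nl, plates briefly spun, and incubated 2 h at ambient temperature. Inhibition of VDR–SRC2-3 peptide binding is read by fluorescence polarization.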
USP1 inh – USP1/UAF1 (human) deubiquitinase inhibition; O94782; recombinant USP1/UAF1, Ub-Rhodamine cleavage fluorescence; Potency, µM (titrated, usually from 57.1 µM), hits mostly inhibitors; hit rate 0.23% among 390,000; also: nearly all actives have a fitted effect of over 60% in size
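USP1/UAF1 complex at 1 nM was preincubated with compound for 15 min at room temperature, then Ub-Rho substrate (150nM final) was added. Fluorescence (480/540 nm) was read kinetically, 6 reads every 60 seconds.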
Coupling enz – counter-screen for Giardia aldolase inhibitors: coupling enzyme system | hit rate 0.67% among 290,000 | AID 2472 | activity change, negative = inhibition, % at 58.2 µM, hits read low | coupling enzyme system counterscreen, AmpLite Red fluorescence; in the data active = activity change below about -30%
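Coupling enzymes only (glyceraldehyde-3-phosphate) + compound, at 57.5 uM final, 10 min RT; add substrate/coupling/AmpLite Red mix, 20 min RT; fluorescence ex 525/em 598 nm. Actives flag coupling-system interference.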
Numbers stand for hits; 0 = inactive; ? = inconclusive; - = no result shown. Unless noted, calls follow the shape of the dose curve; as a rule, active = well fitted curve in the direction sought with a large enough effect; inconclusive = small, poorly fitted or top-dose-only effect, or another doubt; inactive = no such curve, though single readings can be large; an effect the other way counts as inactive or inconclusive.

SMILES	GALK inhibitor	USP2a inh	PLK1 PBD block	VDR inh	USP1 inh	Coupling enz
CC(=O)C1=C(C)N=c2s/c(=C/c3ccc4c(c3)OCO4)c(=O)n2C1c1ccc(N(C)C)cc1 (stereo unspecified)	-	-	27µM	32µM	0	-
CC(=O)c1ccc(NC(=O)CCC(=O)OCC(=O)c2cccc([N+](=O)[O-])c2)cc1	0	0	0	0	0	0
COc1cc2c(cc1OC)CN(c1nc(CN3CCOCC3)nc3sc4c(c13)CCCC4)CC2	0	0	0	0	0	0
COc1cccc(C(=O)NC(=S)Nn2cnnc2)c1OC	0	0	24µM	0	0	0
CNC(=O)[C@]1(C)C[C@H]1[C@H](NC(=O)[C@]1(C)C[C@H]1[C@H](NC(=O)[C@]1(C)C[C@H]1[C@H](NC(=O)[C@]1(C)C[C@H]1[C@H](NC(=O)OCc1ccccc1)c1ccccc1)c1ccccc1)c1ccccc1)c1ccccc1	-	-	-	-	-	0
CC(C)c1cc(C(=O)O)c2cnn(C(C)C)c2n1	0	0	26.7µM	?	0	0
O=C(NC(=S)NC1CCSC1=O)c1ccccc1 (stereo unspecified)	0	0	0	0	0	0
Cc1cccc(NCCNc2cccc(C)c2)c1	0	0	0	0	0	0
CC(C)(C)c1cc(NC(=O)COC(=O)c2nccnc2N)n(-c2ccccc2)n1	0	0	0	0	0	0
Nc1ccc(S(=O)(=O)Nc2nccs2)cc1N=Nc1ccccc1[N+](=O)[O-]	-	-	29.9µM	?	0	-
COc1cccc(NC(=O)c2cn(C)c(=O)c3cc(OC)c(OC)cc23)c1	0	0	3µM	0	0	0
O=C(OCn1ncc(Br)c(Br)c1=O)c1ccc(F)cc1	0	0	9.5µM	25µM	?	0
O=C(NC(NC(=S)Nc1ccccc1C(=O)O)C(Cl)(Cl)Cl)c1ccccc1 (stereo unspecified)	0	0	5.97µM	79.4µM	0	0
COc1ccccc1NC(=O)CCC(=O)O	0	0	0	0	0	0
O=C(O)c1cccc(-n2cccc2/C=C/[N+](=O)[O-])c1	0	0	6.7µM	?	0	0
Cc1cccc(N2CCN(C(=O)Cc3cn(C)c4ccccc34)CC2)c1C	0	0	11.9µM	20µM	0	0
CCOC(=O)C1(C)/C(=N/Nc2ccccc2OC)C(=O)C(=O)N1c1ccccc1 (stereo unspecified)	0	0	0	0	0	0
COc1ccc(-c2cc(C)no2)cc1S(=O)(=O)Nc1ccc(NC(C)=O)cc1	0	0	0	0	0	-
CC[N+]1(C)CCC(=C2c3ccccc3CC(=O)c3sccc32)CC1 (stereo unspecified)	0	0	0	0	0	0
CCCCCCN1CC(O)=C(c2ccccc2)C1=N	0	0	0	0	0	0
S=c1nc(-c2ccccc2)[nH]c2ccccc12	0	0	0	0	0	0
COc1cc(CCNC2=CC(=O)c3ncccc3C2=O)ccc1O	-	-	0	0	18µM	-
O=C(COc1cccnc1[N+](=O)[O-])c1ccc(Cl)s1	0	0	15µM	50µM	0	0
Cc1cc(C)c2c(=O)n(-c3ccccc3)[nH]c2n1	0	0	0	0	0	0
CSc1ccc(CNC(=O)c2sc3ncnc(N(C)C4CCCCC4)c3c2C)cc1	-	-	-	0	0	-
SMILES	GALK inhibitor	USP2a inh	PLK1 PBD block	VDR inh	USP1 inh	Coupling enz
CCOc1ccc2[nH]c(=O)c(CN(Cc3cccs3)C(CC)c3nnnn3C(C)(C)CC)cc2c1 (stereo unspecified)	0	0	8.4µM	0	0	0
O=C(NCc1ccc2[nH]c3c(c2c1)CCCC3)c1ccc(S(=O)(=O)N2CCOCC2)cc1	-	0	0	0	0	0
Cc1ccc(NC(=O)CCc2c(C)nc3cc(-c4ccccc4)nn3c2C)cc1F	-	-	-	0	0	-
Nc1c(C(=O)NC2CC2)sc2nc3c(c(-c4ccco4)c12)CC/C3=C/c1ccco1	0	22µM	?	0	28µM	-35
O=C(O)c1cccc(-n2cccc2/C=N/O)c1	0	0	?	0	0	0
CCCCN1C(=O)C(NC(C)=O)c2ccccc21 (stereo unspecified)	0	0	0	0	0	0
COc1ccc(C(=O)CC2SC(N)=NC2=O)cc1 (stereo unspecified)	0	0	0	0	0	0
CCOC(=O)Cc1csc(NC(=O)NC2(C(F)(F)F)Oc3ccc(Cl)cc3O2)n1 (stereo unspecified)	0	0	16.8µM	?	0	0
Cc1c(NS(=O)(=O)c2ccccc2)cc(C(C)C)c(O)c1S(=O)(=O)c1ccc(Cl)cc1	-	-	-	0	0	-
O=C1C(c2[nH]c3ccc(S(=O)(=O)O)cc3c2O)=Nc2ccc(S(=O)(=O)O)cc21	-	-	-	?	-	-38
CC(=O)CSc1ncnc2c1cnn2-c1ccccc1	0	0	24µM	?	0	0
Cc1[nH]c2ccccc2c1[C@H]1[C@@H](CC#N)C1(C)C	0	0	30µM	0	0	-46
O=C(O/N=C1/CCCc2occc21)c1ccc(F)cc1	0	0	12µM	?	0	0
COC1=NS(=O)(=O)c2ccccc21	-	0	0	0	0	0
COc1ccc(/C(C)=N/Nc2cccc(C(=O)O)c2)cc1OC	0	0	0	0	0	0
CC(=O)NN1C(=O)/C(=C/c2ccc(Br)o2)SC1=S	0	0	10.6µM	0	0	0
COc1ccccc1OCC(=O)NCC1CCCN(C(=O)c2ccccc2C(C)=O)C1 (stereo unspecified)	0	0	0	0	0	0
Cc1ccc(S(=O)(=O)N2[C@@H](c3ccc(C#N)cc3)C(C(=O)O)=C[C@H]2CC2CCCC2)cc1	-	0	29.9µM	?	0	-
Cc1ccc(C(=O)OCC(=O)N2CC(=O)Nc3ccccc32)s1	0	0	0	0	0	0
CC1(C)CC(=O)c2cc(C(=O)NC3CCSC3=O)c(=O)n(-c3ccccc3)c2C1 (stereo unspecified)	0	0	0	0	0	0
CCOc1ccc(C(=O)NC2C(=O)N3C(C(=O)O)=C(COC(C)=O)CSC23)cc1OCC (stereo unspecified)	-	0	0	?	0	-
Cc1cc(Br)cc(Cl)c1OCC(=O)NC(=O)NCc1ccccc1	0	0	0	0	0	0
COc1ccc(OCCCNCCc2ccccc2)cc1	0	0	0	0	0	0
O=S(=O)(O)c1ccc(N=Nc2ccccc2)cc1	0	0	0	0	0	0
O=c1c2cc(F)ccc2sn1-c1ccccc1	-	0	1.06µM	20µM	0	-
SMILES	GALK inhibitor	USP2a inh	PLK1 PBD block	VDR inh	USP1 inh	Coupling enz
COc1cc(NC(=O)CSc2ncnc3sc4c(c23)CCC(C)C4)c(C(=O)O)cc1OC (stereo unspecified)	0	0	17µM	0	0	0
COc1ccc(C(c2c(C)[nH]n(C(N)=S)c2=O)C(C#N)C#N)cc1 (stereo unspecified)	0	0	21.2µM	28.2µM	0	0
O=C1C=CC2=C3c4cc(O)c(O)cc4C[C@@]3(O)COC2=C1	-	-	-	11µM	-	0
N#C/C(=C\c1ccc(OCc2ccccc2)cc1)C(=O)Nc1ccc(C(=O)O)cc1	0	0	21.2µM	0	0	0
COc1cc2c(cc1OC)C(COc1ccccc1OC)N(C(=O)C(C)(C)C)CC2 (stereo unspecified)	-	0	30µM	0	0	0
N#C/C(=C\c1ccc(N2CCOCC2)o1)C(=O)NCC1CCCO1 (stereo unspecified)	0	0	0	0	?	0
CCOc1cc(/C=C\[N+](=O)[O-])ccc1OCC(=O)Nc1ccccc1C	0	0	?	4.5µM	0	0
